# DT40 TDP1 CPT – growth inhibition of DT40 Tdp1-/-;hTDP1 cells with camptothecin (screen for TDP1 inhibitors) | chicken DT40 Tdp1-/-;hTDP1 cells + 20 nM CPT, ATP luminescence, 48 h | Potency, µM (top dose mostly 46.2 µM), for inactives: top-dose activity change, negative = growth inhibition, usual class: inhibitors | hit rate 12% among 420,000 | AID 686979; also: potency is read from the fitted curve at half-maximal effect; % is scaled to controls: 0 for no effect and ±100 for the full control effect; nearly all actives have a fitted effect of over 55% in size
#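 Chicken DT40 Tdp1-/- cells complemented with human TDP1, 400 cells/well, exposed to compounds plus 20 nM camptothecin for at least 48 h at 37 C; viability read as ATP content by CellTiter-Glo luminescence.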
# TGFb SMAD3 inh – TGF-b pathway inhibition | HepG2 CAGA-GFP TGF-b/SMAD3 reporter, GFP fluorescence, 18 h; TGF-beta stimulated, 500 pg/mL final | Potency, µM (titrated, usually from 46.1 µM), for the others: at the top dose activity, negative = inhibition, usual class: inhibitors | hit rate 1.2% among 410,000 | AID 588855; also: potency is read from the fitted curve at half-maximal effect; % is scaled to controls: 0 for no effect and ±100 for the full control effect; nearly all actives have a fitted effect of over 65% in size
#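 HEPG2 CAGA-GFP, 1000 cells/well; 2 h settle, 37 C; cpd via pin tool; TGF-b 500 pg/mL final; 18 h, 37 C; GFP imaging ex488/em500-530; %Activity normalised to -TGF-b and +DMSO controls; CRC fit, curve class.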
# DT40 TDP1 no CPT – qHTS for Inhibitors of human tyrosyl-DNA phosphodiesterase 1 (TDP1): qHTS in cells in absence of CPT; DT40 Tdp1-/- hTDP1 cells, no CPT, ATP luminescence, 48 h; Potency, µM (highest dose often 46.2 µM), without a hit: top-dose activity change, negative = growth inhibition, hits mostly inhibitors; hit rate 15% among 420,000; also: potency is read from the fitted curve at half-maximal effect; % is scaled to controls: 0 for no effect and ±100 for the full control effect; nearly all actives have a fitted effect of over 55% in size
#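 Chicken DT40 Tdp1-/- cells stably complemented with human TDP1 were seeded at 400 cells/well with DMSO in place of 20 nM camptothecin. After compound pinning, cells grew at least 48 hr at 37 °C; viability read by CellTiter-Glo luminescence.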
# HepG2 viability – HepG2 cytotoxicity, counter-screen for TGF-b inhibitors | HepG2 CAGA-GFP viability, ATP luminescence, 18 h | Potency, µM (titrated, usually from 46.1 µM), for the others: at the top dose activity change, negative = cytotoxicity, usual class: cytotoxic | hit rate 0.76% among 410,000 | AID 588856; also: potency is read from the fitted curve at half-maximal effect
#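 CellTiter-Glo luminescence gave cytotoxicity after 18 hours at 37 degrees C. The cells were HepG2 CAGA-GFP in 1% FBS DMEM, stimulated with 500 pg/mL TGF-beta after compound addition. %Activity was normalised to no-cell wells (complete cell-killing) and DMSO (no toxicity), and curves were fitted and classified.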
# TDP1 inh – blocks human tyrosyl-DNA phosphodiesterase 1. Q9NUW8. recombinant TDP1, AlphaScreen DNA substrate cleavage. Potency, µM (top dose mostly 130 µM), for the others: at the highest dose activity change, negative = inhibition, usual class: inhibitors. hit rate 0.28% among 350,000. AID 485290; also: potency is read from the fitted curve at half-maximal effect; % is scaled to controls: 0 for no effect and ±100 for the full control effect; nearly all actives have a fitted effect of over 40% in size
# Target sequence (Q9NUW8 whole entry, looked up): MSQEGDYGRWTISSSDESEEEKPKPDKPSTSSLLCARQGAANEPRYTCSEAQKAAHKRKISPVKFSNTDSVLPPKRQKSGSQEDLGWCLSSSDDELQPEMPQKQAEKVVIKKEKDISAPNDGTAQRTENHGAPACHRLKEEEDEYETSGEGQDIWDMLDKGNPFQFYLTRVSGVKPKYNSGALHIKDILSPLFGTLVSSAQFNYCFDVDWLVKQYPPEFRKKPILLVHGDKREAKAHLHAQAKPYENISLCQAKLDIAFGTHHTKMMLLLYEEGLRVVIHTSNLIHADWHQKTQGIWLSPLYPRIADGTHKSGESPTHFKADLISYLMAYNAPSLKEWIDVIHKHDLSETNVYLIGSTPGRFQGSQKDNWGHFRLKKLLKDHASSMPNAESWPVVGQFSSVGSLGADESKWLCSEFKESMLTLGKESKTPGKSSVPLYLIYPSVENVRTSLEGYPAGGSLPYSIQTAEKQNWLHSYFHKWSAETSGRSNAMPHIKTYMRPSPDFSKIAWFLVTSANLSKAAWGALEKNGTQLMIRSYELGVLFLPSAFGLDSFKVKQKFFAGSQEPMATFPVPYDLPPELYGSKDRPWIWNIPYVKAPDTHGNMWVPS
#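 Steps: enzyme plus compound, 15 min RT; add biotin/phosphotyrosine-FITC oligonucleotide (15 nM final), react 5 min; add donor/acceptor beads (10 ug/ml final), 10 min; read AlphaScreen. Tdp1 at 1 nM final.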
# IL1B secr inh – inhibitors of inflammasome signaling (IL-1 beta secretion); hit rate 4.7% among 360,000; THP-1 LPS/ATP IL-1B secretion, AlphaLISA, 16 h; stronger effect = lower value; activity change, % at 57.5 µM; in the data active = activity change below about -50%; inconclusive = mostly about -30% to -49%; also: % is scaled to controls: 0 for no effect and ±100 for the full control effect
#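 THP-1 cells pretreated 1 hr with compounds (up to 57.5 uM final), then stimulated with LPS (250 ng/mL final) plus ATP (1.25 mM final); secreted IL-1B measured by AlphaLISA after 16 hr, decreased signal indicating inhibition.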
# The depositor's hits bear a star; ? = inconclusive; · = not tested or not shown; [ ] = another dose, or the depositor's remark. In the library only some 19% were active in any assay of this set; here they are far more common. Unless noted, calls follow the shape of the dose curve; as a rule, active = well fitted curve in the direction sought with a large enough effect; inconclusive = small, poorly fitted or top-dose-only effect, or another doubt; inactive = no such curve, though single readings can be large; an effect the other way counts as inactive or inconclusive.
SMILES,DT40 TDP1 CPT,TGFb SMAD3 inh,DT40 TDP1 no CPT,HepG2 viability,TDP1 inh,IL1B secr inh
COc1ccc(-c2ccc(-c3cc(=O)oc4cc(C)cc(C)c34)cc2)cc1,·,·,·,·,-6%,·
CCc1cccc(C)c1NC(=O)CSc1nnc(CC)n2c1cc1occc12,?,7.9µM*,18µM*,-25%,5%,·
COc1cccc(N2CCN(C(=O)CN(C)S(=O)(=O)c3ccc4c(c3)CCC(=O)N4)CC2)c1,29µM*,1%,18µM*,-13%,-4%,7
O=[N+]([O-])c1c(Nc2ccccc2O)cc(Cl)c2nonc12,4.6µM*,4µM*,3.7µM*,10µM*,·,-102*
Cc1ccc2oc(=O)c(/C=C(\O)c3ccccc3)nc2c1,-1%,-17%,-22%,-20%,5%,14
CNC(=O)CSc1nnc(-c2ccccn2)n1Cc1ccco1,-4%,-16%,18%,-9%,1%,4
Cc1cccc(NC(=O)CCN2C(=O)c3ccccc3S2(=O)=O)c1C,5%,1%,1%,-7%,·,-15
O=C(Nc1cccc(-c2csc(Nc3ccccc3)n2)c1)c1cc([N+](=O)[O-])cc(C(F)(F)F)c1,?,?,?,-8%,·,-22
O=C(NCCC1=CCCCC1)c1ccc(Cl)c(S(=O)(=O)Nc2ccccc2)c1,-23%,13µM*,-26%,-43%,4%,19
CCOC(=O)c1c(NC(C)=O)sc2c(OCCN(CC)CC)c(Br)ccc12,?,-1%,?,-3%,-1%,-3
CCNC(=O)c1c(NC(=O)Cc2coc3cc(C)cc(C)c23)sc2c1CCCC2,-17%,4%,-27%,-5%,4%,·
O=C(COc1ccc2ccccc2c1Br)Nc1cccnc1,16µM*,-3%,?,-29%,-9%,?
CSc1ccc(CCNC(=O)c2cc3cc4cc(C)ccc4nc3s2)cc1,?,4%,?,-3%,2%,·
O=C(CO)N/N=C/c1c2ccccc2cc2ccccc12,1%,0%,0%,1%,1%,-29
Cc1ccc(-n2nnc(-c3nsc(NC(=O)c4cccc(Cl)c4)n3)c2C)cc1C,5.8µM*,3%,3.7µM*,-13%,3%,·
COc1ccc(CC(=O)NCc2nc3cccnc3n2Cc2ccc(C)cc2)cc1,-21%,-2%,1%,3%,5%,·
COc1ccc(Cn2ccnc2SCC(=O)Nc2nnc(C)s2)cc1,-22%,32%,16%,-2%,3%,46
C/C=C\C[C@H](C)[C@H](O)[C@H]1C(=O)N[C@@H](CC)C(=O)N(C)CC(=O)N(C)[C@@H](CC(C)C)C(=O)N[C@@H](C(C)C)C(=O)N(C)[C@@H](CC(C)C)C(=O)N[C@@H](C)C(=O)N[C@@H](C)C(=O)N(C)[C@@H](CC(C)C)C(=O)N(C)[C@@H](CC(C)C)C(=O)N(C)[C@@H](C(C)C)C(=O)N1C,·,·,·,·,8%[21 µM],·
COc1ccc(C2/C=C\CN(S(=O)(=O)c3ccc(C)cc3)C(C)C(=O)N2Cc2ccc(F)cc2)cc1 (stereo unspecified),·,-26%,·,-8%,6%,·
Cc1ccc(Nc2ccccc2)cc1,-11%,-2%,-6%,-20%,5%[56.1 µM],3
Cc1cc(C)c2nc(N(CCCN(C)C)C(=O)c3ccc4c(c3)OCCO4)sc2c1,13µM*,?,16µM*,-118%,2%,-79*
O=C(c1ccc([N+](=O)[O-])cc1)N1CCN(c2ccc(Nc3ccccc3)nn2)CC1,?,-16%,?,9%,3%,·
CCCCCCn1c(=O)n2n(c1=O)C[C@]1(OC(=O)NC3CC3)CN(S(=O)(=O)c3ccc(C)cc3)C[C@]1(O)C2,?,-22%,12µM*,-31%,·,19
Cc1cc(NC(=O)Nc2cccc(Cl)c2)n(-c2ccccn2)n1,?,?,18µM*,-27%,0%[0.0935 µM],-73*
Cc1cccc(CNC(=O)C2CCN(c3nn4cc(-c5ccc(F)cc5)nc4s3)CC2)c1,-25%,0%,-30%,-5%,-1%,·
SMILES,DT40 TDP1 CPT,TGFb SMAD3 inh,DT40 TDP1 no CPT,HepG2 viability,TDP1 inh,IL1B secr inh
CCc1ccccc1NC(=O)Cn1c(=O)n(C(C)C)c(=O)c2oc3ccccc3c21,-22%,?,?,-10%,3%,·
O=c1c2ccccc2nc(COc2ccccc2)n1/N=C/c1ccc(O)cc1O,?,?,23µM*,-16%,·,204
COc1ccc(CNC(=O)c2cc3c(=O)n(Cc4cccs4)ccc3nc2C)cc1,?,-10%,-28%,-10%,8%,·
CCN(CC)S(=O)(=O)c1ccc2nc(NC(=O)c3ccc(Br)o3)sc2c1,-17%,-8%,-19%,-26%,5%,·
c1ccc(CNCc2nnc(-c3cc4ccccc4[nH]3)o2)cc1,·,·,·,·,0%,·
Cc1ccc(S(=O)(=O)N2CCOC23CCN(S(=O)(=O)c2c(C)cc(C)cc2C)CC3)cc1,18µM*,-17%,?,0%,0%,-19
CC#CCOC(=O)c1c(C)nc2sc3c(c2c1N)CCC(O)C3 (stereo unspecified),?,23%,9.2µM*,-5%,-8%[56.1 µM],-9
CCC(C(=O)NC1CCCCC1)n1c(SCc2cccc(C)c2)nc2ccncc21 (stereo unspecified),26µM*,13µM*,?,-35%,8%,-21
CC1CCCCN1CCCNC(=O)c1ccc2c(c1)NC(=O)CN2C (stereo unspecified),-14%,0%,-19%,1%,·,-12
CC(C)[C@H](N[C@@H](C)c1ccccc1)c1c(O)ccc2ccccc12,-18%,-12%,-13%,-15%,·,22
Cc1ccc(N=Nc2ccc(O)cc2)c(Br)c1,4%,?,4%,0%,13%,-86*
COc1cccc(C(=O)Nc2cc(-c3ccccc3)nn2-c2ccccc2)c1,?,5%,?,-4%,3%,·
N#Cc1ccc(OCC(O)CN2CCN(C(c3ccccc3)c3ccccc3)CC2)cc1 (stereo unspecified),?,-8%,18µM*,-26%,15%,-20
O=C(Nc1nccs1)c1ccc(Br)c(S(=O)(=O)N2CCOCC2)c1,-1%,-2%,?,-4%,-3%,9
COc1ccccc1C1CCN(C(=O)c2ccc(C(C)(C)C)cc2)CC1,?,13µM*,16µM*,-58%,·,-92*

# From PubChem BioAssay
